Screens (PubChem)
PolyA inhibitor: inhibitors of polyadenylation in S. cerevisiae; S. cerevisiae SKY197-pL101 polyadenylation reporter, beta-gal luminescence; efflux-impaired pdr1/pdr3 knockout yeast; score 100 = 6 SD above DMSO; activity score, % at 12 µM; 300,000 compounds, 0.02% hits;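 active = lowest replicate activity score at least 50, where 100 means six control SD above control mean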;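 also: yeast exposed to compound for 9 h at 30 °C; higher score means more reporter readthrough which indicates perturbed polyadenylation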
ssDAF-12 act: activators of S. stercoralis DAF-12 nuclear receptor. activation, % at 6.8 µM. HEK293 ssDAF-12/GRIP1 lit1-tk-luc reporter, luminescence; % of 3 µM dafachronic acid response. AID 652126. 370,000 compounds, 1% hits;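 active = activation above the mean over all tested compounds plus 3 SD, cut at about 0.9% in these data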;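 also: 0% = DMSO-only wells and 100% = 3 µM delta7-dafachronic acid wells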
DAX1 inh-1: inhibitors of human orphan nuclear receptor DAX1 (NR0B1) | P51843 | 340,000 compounds, 0.99% hits | inhibition, % at 6.75 µM | HEK293 Gal4-DAX1 luciferase reporter, luminescence;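 active = inhibition above the mean over all tested compounds plus 3 SD, cut at about 4.2% in these data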;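 also: 0% = DAX1-transfected cells with DMSO and 100% = empty-vector control cells with DMSO; inhibition shows as a rise in luminescence from relieved DAX1 repression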
Target sequence (P51843 207-470 limits assumed): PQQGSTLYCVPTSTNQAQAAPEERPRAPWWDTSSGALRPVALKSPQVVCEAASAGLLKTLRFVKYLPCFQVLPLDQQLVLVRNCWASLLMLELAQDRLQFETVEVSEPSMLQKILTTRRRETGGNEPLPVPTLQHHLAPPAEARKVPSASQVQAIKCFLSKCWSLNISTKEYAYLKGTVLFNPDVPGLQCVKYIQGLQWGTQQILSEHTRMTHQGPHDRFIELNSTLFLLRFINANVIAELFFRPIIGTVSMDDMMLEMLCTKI
DAX1 inh-2: blocks DAX1 repression of SF-1 activated StAR promoter; HEK293T StAR-luciferase reporter, SF-1/DAX-1 repression relief; inhibition, % at 6.8 µM; 370,000 compounds, 1.1% hits;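 active = inhibition above the mean over all tested compounds plus 3 SD, cut at about 3.6% in these data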;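 also: 0% = DAX-1 cells with DMSO and 100% = cells lacking DAX-1 with DMSO; higher inhibition means more luminescence from relief of DAX-1 repression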
hcDAF-12 act: activators of H. contortus DAF-12 nuclear receptor. 370,000 compounds, 1.4% hits. activation, % at 6.8 µM. HEK293 hcDAF-12 lit1-tk-luc reporter, luminescence; 0% DMSO, 100% Δ7-dafachronic acid;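 active = activation above the mean of all tested compounds plus 3 SD, cut at about 5.5% in these data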;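 also: 100% = response to 3 µM Δ7-dafachronic acid high control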
hgDAF-12 ag: hgDAF-12 agonism, primary luciferase screen | HEK293 GAL4-hgDAF12 UAS-luciferase reporter, agonist luminescence; normalized to butyrate control | activation, % at 6.8 µM | 370,000 compounds, 1.8% hits | AID 687014;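 active = activation above a cutoff set at the mean of all screened compounds plus 3 SD, cut at about 10% in these data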;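 also: 0% = DMSO wells and 100% = sodium butyrate wells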
hgDAF12 conf: confirmation of H. glycines DAF-12 agonists. 3,300 compounds, 80% hits. shares compounds with hgDAF-12 ag. activation, % at 6.8 µM. HEK293 GAL4-hgDAF12 luciferase reporter, agonist mode; percent of butyrate response;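 active = mean activation over triplicate wells above the hit cutoff derived from the earlier primary screen, cut at about 11% in these data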;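 also: 0% = DMSO low control and 100% = 2 mM sodium butyrate high control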
LXR ag 2: counter-screen for DAF-12 agonists: agonists of human LXR-beta | shares compounds with hgDAF-12 ag | HEK293 Gal4-LXR luciferase reporter, 24 h | activation, % at 6.8 µM | 3,300 tested, under 10 active;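 active = mean activation of the triplicate above a set limit carried over from the primary screen, none filed active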
Target sequence (P55055 whole entry, looked up, the tested form may be a part): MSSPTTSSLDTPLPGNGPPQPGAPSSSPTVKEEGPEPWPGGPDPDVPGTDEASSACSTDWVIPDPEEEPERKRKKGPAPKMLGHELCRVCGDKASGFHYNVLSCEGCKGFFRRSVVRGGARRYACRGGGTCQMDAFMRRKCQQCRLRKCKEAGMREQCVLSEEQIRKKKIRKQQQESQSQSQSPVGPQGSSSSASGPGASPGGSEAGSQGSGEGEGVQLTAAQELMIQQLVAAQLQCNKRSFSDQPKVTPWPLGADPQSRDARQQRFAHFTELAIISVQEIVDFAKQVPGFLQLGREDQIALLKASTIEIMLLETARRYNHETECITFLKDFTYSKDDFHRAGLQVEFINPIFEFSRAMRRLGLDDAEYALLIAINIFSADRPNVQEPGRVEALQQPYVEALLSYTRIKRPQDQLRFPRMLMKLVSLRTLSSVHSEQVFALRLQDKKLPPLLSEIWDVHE
* hit, by the source's call; · = no result shown. Shown are actives, neighbours in structure and some others; about 4.1% of the full set was active somewhere.

SMILES | PolyA inhibitor | ssDAF-12 act | DAX1 inh-1 | DAX1 inh-2 | hcDAF-12 act | hgDAF-12 ag | hgDAF12 conf | LXR ag 2
C(=N\Nc1nc2ccccc2s1)/c1ccccn1 | -32.4 | -2.9 | · | -2.6 | -5.2 | -14.3 | · | ·
Cc1ccc(NC(=O)c2ccc(Cl)c(N3C(=O)C=CC3=O)c2)cc1 | -11.7 | 0.5 | 2.6 | 3.8* | 3.4 | 13.5* | -0.1 | 0.0
COCCn1c(C)cc(C(=O)Cn2nc(C(=O)O)c3ccccc3c2=O)c1C | 5.6 | 0.2 | 1.4 | 3.5 | 1.0 | 13.9* | 11.6* | 0.5
CCN1CCN(C(=O)c2ccc3c(Cl)c4c(nc3c2)CCCC4)CC1 | 21.0 | -0.4 | 0.2 | 1.2 | 0.3 | 3.9 | · | ·
COc1ccc(/C=C/c2nc3ccccc3n2C)cc1 | 13.8 | -2.8 | -4.0 | -1.6 | -3.6 | -11.8 | · | ·
CC(=O)C(/C=N/c1cc(-c2ccc(C)cc2)nn1-c1ccccc1)=C(\C)O | 1.6 | 1.1* | 1.3 | 3.5 | 5.6* | 19.2* | 9.7 | 0.5
Fc1cccc(Cc2c(-c3cccc(Cl)c3)nc3ccc(Cl)cn23)c1 | · | -1.0 | · | 2.7 | -0.4 | 1.0 | · | ·
COc1ccccc1N1CCN(CCCNC(=O)C2CCCN(c3ncnc4c3nc3n4CCCCC3)C2)CC1 (centres undefined) | -8.6 | -1.3 | -0.8 | -3.3 | -0.7 | 2.0 | · | ·
O=c1c2ccccc2nnn1CSc1ccccc1 | 3.9 | -0.6 | 1.4 | 3.6* | 2.9 | 15.7* | 13.6* | 0.5
COC(=O)C[C@H]1CC[C@H]2[C@H](COc3ccc(NC(=O)c4ccccc4F)cc3C(=O)N2C)O1 | · | -1.6 | · | 0.7 | -2.5 | 1.4 | · | ·
O/N=C/c1ccc(OCc2ccccc2)c(Br)c1 | -39.6 | 0.0 | 1.1 | 0.5 | 3.3 | 16.1* | 22.1* | 0.8
Cc1ccc(OCc2nc(-c3ccccc3)no2)c(C)c1 | -17.9 | 0.1 | 1.6 | 2.6 | 3.6 | 8.9 | · | ·
CN(CCOc1ccc(Cl)cc1)CC(=O)Nc1ccc(OC(F)F)cc1 | 8.7 | -0.8 | 2.3 | 0.0 | -0.9 | 0.1 | · | ·
COc1ccc(Nc2nc(-c3ccccc3)nc3ccccc23)c(OC)c1 | 24.7 | -0.6 | 0.0 | -0.6 | -0.6 | -0.1 | · | ·
O=C(N/N=C/c1c(-c2ccccc2)[nH]c2ccccc12)c1cccnc1 | -7.0 | -0.5 | -0.3 | -1.8 | 1.2 | 18.1* | 10.4 | 0.2
Cc1csc(NC(=O)Nc2cccc(Cl)c2)n1 | -11.1 | 0.2 | 1.1 | 1.7 | 3.6 | 17.2* | 13.7* | 0.6
COc1ccc(N=Cc2ccccc2O)cc1 | · | -0.2 | 0.8 | 0.3 | 3.3 | 1.5 | · | ·
O=C(Nc1ccc(N2CCOCC2)c(Cl)c1)c1ccc(-n2cnnc2)cc1 | -9.7 | -1.3 | 0.4 | 0.8 | 1.7 | 0.2 | · | ·
Nc1ccccc1NC(=O)c1ccccc1 | 4.0 | -1.0 | 7.4* | 4.3* | 2.1 | 27.0* | 50.9* | 0.2
Cc1cccnc1Nc1nc(-c2ccc(O)cc2O)cs1 | -4.9 | -0.5 | 0.3 | 0.3 | 0.9 | 1.0 | · | ·
COc1ccc(-c2noc(C3CCCN(C(=O)NC4CCC(C)CC4)C3)n2)cc1 (centres undefined) | · | -0.9 | · | 3.6 | 0.1 | 14.2* | 2.3 | 0.3
COc1ccc(CNS(=O)(=O)/C=C/c2ccc(OC)cc2CNC(=O)OC(C)(C)C)cc1 | · | -1.4 | · | -1.1 | -3.8 | -0.1 | · | ·
O=C(NC(=S)Nc1ccccc1)c1cccs1 | -7.9 | 0.7 | 4.5* | 0.8 | 4.1 | 15.3* | 17.3* | 0.5
Cc1nc2c(cc1C#N)C(=O)c1ccccc1-2 | -23.5 | -1.3 | 0.4 | 0.9 | -0.7 | -0.5 | · | ·
O=C(Nc1cccnc1)c1cc2cc(Br)ccc2o1 | 9.7 | 0.0 | 6.6* | 2.3 | 5.1 | 13.9* | 14.2* | 1.0
SMILES | PolyA inhibitor | ssDAF-12 act | DAX1 inh-1 | DAX1 inh-2 | hcDAF-12 act | hgDAF-12 ag | hgDAF12 conf | LXR ag 2
Cc1ccc2nc(C(C)(C)C)c(Cc3cccc(F)c3)n2c1 | · | 2.2* | · | 3.7* | 3.5 | 16.2* | 5.3 | 0.2
O=C(N/N=C/c1ccccc1Cl)c1cccc(F)c1 | -4.6 | 0.3 | 1.5 | 3.7* | 3.1 | 16.5* | 12.7* | 0.5
Cc1cccc(NC(=O)c2cc3ccccc3o2)c1 | -7.9 | 1.1* | 2.9 | 3.6 | 6.4* | 19.6* | 18.8* | 0.8
CN(Cc1ccccc1)C(=O)c1cccc(NC(=O)Cc2ccc(NC(=O)C3CCCN(S(=O)(=O)c4cccc([N+](=O)[O-])c4)C3)cc2)c1 (centres undefined) | · | -1.2 | · | -0.6 | -0.4 | -2.3 | · | ·
CC(C)(C)c1ccc(C(=O)NCc2ccccc2)cc1 | 10.7 | -1.2 | 2.0 | 1.6 | 1.6 | 10.0 | · | ·
Cc1ccc(-c2cc(-c3nnc(SCC(=O)Nc4nccs4)n3N)[nH]n2)cc1 | · | -0.5 | · | 2.2 | 3.5 | 13.3* | 10.4* | 0.5
COc1cccc2c1C(=O)O/C2=C/c1ccc2c(c1)OCO2 | -7.2 | 1.2* | 3.5 | 3.6 | 4.6 | 16.3* | 14.3* | 1.2
O=C(Nc1ccc(-c2ccc(N3CCCCC3)nn2)cc1)c1ccco1 | 5.9 | -0.6 | -0.5 | 2.5 | 1.2 | 1.9 | · | ·
O=C(Nc1ccccc1Br)c1ccc2nccnc2c1 | -6.7 | -0.4 | 1.0 | 1.2 | 2.0 | 14.8* | 10.5* | 0.4
COc1ccc(NC(=O)c2cc3ccccc3o/c2=N\NS(=O)(=O)c2ccc(C)cc2)cc1 | 25.1 | 0.0 | 1.7 | 2.3 | 6.0* | 14.2* | 12.6* | 0.7
CC1SC(C)C(=O)N(CC(=O)Nc2ccc3c(c2)OCO3)C1=O (centres undefined) | · | -1.4 | 0.8 | -1.5 | 0.1 | 14.0* | 2.9 | 0.1
CC(C=NN=C1C(=O)Nc2ccccc21)=Cc1ccccc1 | · | -0.4 | · | -1.8 | -1.2 | -2.1 | · | ·
CCOC(=O)c1c(C)nc2c(C)cccn12 | 4.0 | -0.8 | 0.3 | 0.6 | -0.9 | -1.5 | · | ·
Nc1nc(N)nc(-c2ccc(Cl)c(Cl)c2)n1 | · | -1.0 | 4.0 | 1.4 | -0.1 | 21.3* | 17.7* | 0.8
CCN(Cc1ccccc1)S(=O)(=O)c1ccc(C(=O)N(CCCN(C)C)c2nc3cc4c(cc3s2)OCO4)cc1 | 1.9 | -0.6 | 0.4 | 3.1 | -1.9 | -1.1 | · | ·
Fc1ccc(-c2cnn3c(-c4ccncc4)ccnc23)cc1 | 6.0 | 0.5 | 2.9 | 2.5 | 3.5 | 15.6* | 17.9* | 0.9
Cc1cc(C)c(C(=O)CSc2nnc(N)s2)cc1C | -3.5 | -1.8 | -0.9 | 0.6 | -0.2 | 2.1 | · | ·
CC(=O)c1ccc(NC(=O)C(C)Sc2n[nH]c(-c3cccnc3)n2)cc1 (centres undefined) | -17.2 | -0.7 | -0.5 | 0.0 | 1.7 | 2.1 | · | ·
Cc1nc(Nc2ccccc2)c2oc3ccc(Cl)cc3c2n1 | -25.8 | -0.8 | -0.1 | 0.3 | -0.1 | 3.9 | · | ·
FC(F)(F)Oc1cccc(Cn2ccc3ccc(-c4ccc5ccn(Cc6ccccc6)c5c4)cc32)c1 | · | -0.6 | · | 0.0 | 1.1 | 1.1 | · | ·
